Screens: PubChem BioAssay, National Center for Advancing Translational Sciences (NCATS)
Pf Dd2 growth = Plasmodium falciparum Dd2 growth inhibition; P. falciparum Dd2 growth, SYBR Green, 72 h; 120,000 compounds, 4.3% hits; Potency, µM (titrated, usually from 28.9 µM), actives largely listed as inhibitors; active means well fitted inhibition curve with a large enough effect; further: nearly all actives have a fitted effect of over 65% in size
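Infected erythrocytes (Dd2, 0.3% parasitemia, 2.5% hematocrit final) are added to compound in RPMI-1640/Albumax II medium, grown 72 h at 37C in low oxygen, then lysed with saponin/Triton-X containing SYBR Green and read by fluorescence.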
Of the large screens only hits and unclear results are named; the others gave an inactive call. Only a selection was taken, and hits are over-represented in it overall.

COCCNC(=O)c1ccc2c(c1)ncn2-c1cc(C)ccc1OC	none
O=c1cc(-c2ccccc2)nc(SCc2nc(-c3ccccc3Cl)no2)[nH]1	none
CN(C)c1ccc(-c2nnnn2[C@H]2CO[C@H]3[C@@H]2OC[C@@H]3NC(=O)CC2(CC(=O)O)CCCC2)cc1	none
Cc1c(C)n(Cc2ccc(F)cc2)c2ccc(C(=O)N3CCN(c4ccc(Cl)cc4)CC3)cc12	none
CCOC(=O)c1c(C)oc2nc(C)nc(NCc3ccccc3OCC)c12	Pf Dd2 growth 8.9µM
Cc1cccc(-c2nnc(SCCC(=O)O)o2)c1	none
O=C1Nc2cc(Cl)ccc2Oc2cc(Oc3ccccc3)ccc21	none
O=C(Cn1cc(C(=O)c2ccco2)c2ccccc21)Nc1ccccc1C(F)(F)F	none
Cc1nc2ncnn2c(C)c1CCC(=O)N1CCN(c2ccc(F)cc2)CC1	none
CN1CCNc2nc(COc3ccc(Cl)cc3)n(Cc3ccccc3)c2C1=O	none
CN(Cc1ccc(C(F)(F)F)cc1)C1CCc2ccccc21 (stereo unspecified)	none
N#Cc1ccc(C(=O)N2CCCCCNC(=O)[C@@H]3CCCC[C@@H]32)cc1	none
CCOc1ccc(C(=O)Nc2cccc(OCc3cc(=O)n4ccccc4n3)c2)cc1	none
CC(C)c1ccc(NC(=O)Cn2nc3n(c2=O)CCCCC3)cc1	none
Cc1nn(-c2ccc(F)cc2)c(Oc2cccc(F)c2)c1CCC(=O)NC(C)C	none
COc1ccc(NC(=O)C(CC(C)C)NC(=O)C2CCCCC2)c(OC)c1 (stereo unspecified)	none
CCOc1ccccc1CN1CCCN(Cc2ccncc2)C(c2ccccc2)CC(=O)NCC1 (stereo unspecified)	Pf Dd2 growth 1.26µM
CCOc1ccc(NCc2cccn2-c2nnc(N3CCC(C(=O)NCCc4ccc(OCC)c(OCC)c4)CC3)s2)cc1	Pf Dd2 growth 6.3µM
C=C[C@H]1CN2CC[C@H]1C[C@@H]2CNC(=O)c1ccccc1C(=O)O	none
CCOc1ccc(NC(=O)C(=O)NCCc2csc(-c3ccc(C(F)(F)F)cc3)n2)cc1	none
O=C1CC(c2noc(-c3ccccc3F)n2)CN1C1CCCCC1 (stereo unspecified)	none
COC(=O)c1scc(-c2ccc(C)cc2)c1S(=O)(=O)Nc1ccc(N(C)C)cc1	none
CCOC(=O)c1cccc(NC(=O)C(C)n2nc(C)c3c(C)n(-c4ccccc4)nc3c2=O)c1 (stereo unspecified)	none
COc1ccc(OC)c(NC(=O)CSc2nnc3ccc4ccccc4n23)c1	none
CC(=O)N1CCc2sc(C(=O)NCc3cccc(Cl)c3)cc2C1	none
CC1CCCCN1C(=O)c1cc(-c2ccc(Br)cc2)on1 (stereo unspecified)	none
Cc1ccc2c(C(=O)NCc3cc(F)cc(F)c3)cc(NC(=O)C(C)C)cc2n1	none
CNC(=O)c1cccc(-c2cnc(Nc3ccc(F)c(Cl)c3)c3c2CCO3)c1	Pf Dd2 growth 11µM
CCOCCn1nc(C)cc1C(=O)N1CC(C)(C)[C@@](C)(O)C1	none
COc1ccccc1NC(=O)c1c(NC(=O)COc2ccccc2)sc2c1CCCCC2	none
CCOc1ccc(-c2cnc(-c3cnc(CC)nc3)[nH]2)cc1OCC	Pf Dd2 growth 10µM
O=C(CN1CCSc2ccccc21)N1CCN(c2ccc(F)cc2)CC1	none
CCNC(=O)c1ccc(CSc2nc3ccncc3n2Cc2ccc(F)cc2)cc1	Pf Dd2 growth 7.94µM
N#Cc1ccc(C(=O)N2CCCC(n3cc(-c4nc(-c5ccccc5)no4)nn3)C2)cc1 (stereo unspecified)	Pf Dd2 growth 4.5µM
Cc1c(C(=O)OC2CCCC2)[nH]c2c1C(=O)CC(c1ccc(C(C)(C)C)cc1)C2 (stereo unspecified)	none
CC(=O)N1CCC2(CC1)CN(C(=O)c1ccc3[nH]ccc3c1)Cc1ccccc1O2	Pf Dd2 growth 10µM
CCc1ccccc1N(C)C(=O)Nc1cn(CC(C)C)c(=O)c2ccccc12	Pf Dd2 growth 8.91µM
COCC(=O)Nc1ccc(-c2noc([C@@H]3CCCN3Cc3ncc[nH]3)n2)cn1	none
O=C(COc1ccccc1)N1CCC2(CC1)CN(Cc1ccccc1)CC2CO (stereo unspecified)	Pf Dd2 growth 5µM
COc1ccc(NC(=O)c2c(NC(=O)COc3ccccc3)sc3c2CCC(C)C3)cc1 (stereo unspecified)	none
COc1ccccc1-c1noc(-c2ccc(N3CCN(c4ccccc4)CC3)c([N+](=O)[O-])c2)n1	Pf Dd2 growth 10µM
O=C1NC(C(=O)Nc2ccc(F)cc2)Cn2cccc21 (stereo unspecified)	none
COc1ccc(CCN2C(=O)O[C@@H]3CN(c4ncc(C)c(N(C)C)n4)C[C@@H]32)cc1	none
O[C@@H]1C[C@@H](c2nc(-c3cnccn3)no2)N(Cc2ccc(-c3ccccn3)cc2)C1	none
Cc1ccc2[nH]c(=O)c3cc(C(=O)N4CCN(c5ccccc5F)CC4)sc3c2c1	none
COC[C@@H]1CN(C(=O)COc2ccccc2)C[C@H]1c1ccccn1	none
CCOc1ccc(CCNC(=O)c2ccc(-n3c(C)cc4c3CCCC4)cc2)cc1OCC	Pf Dd2 growth 7.9µM
COc1ccc(-c2ccc3nnc(CNC(=O)CCc4cccc(OC)c4)n3n2)cc1	none
CCc1ccc(NCc2cc3cc4c(cc3n(CC(=O)Nc3ccc(F)cc3)c2=O)OCCO4)cc1	none
O=C(c1cc(F)ccc1F)N1CCC2(CC1)N=C(c1ccc(Cl)cc1)NO2	none
CC(C)S(=O)(=O)c1oc(-c2ccc(F)cc2)nc1S(=O)(=O)c1ccccc1	Pf Dd2 growth 6.3µM
COCCOC1CCOC2(CCN(C(=O)c3ccccc3OC)CC2)C1 (stereo unspecified)	none
c1coc(-c2ccnc(N[C@H]3CO[C@H]4[C@@H]3OC[C@@H]4NCC3CCCCC3)n2)c1	none
CCOCCCNC(=O)C1CCN(c2cc(C)nc3c(-c4ccc(Cl)cc4)c(C)nn23)CC1	none
O=C(Nc1cccc(F)c1)N1Cc2[nH]cnc2C[C@H]1c1nc(-c2ccccc2)no1	none
Cc1ccc(C)c(CN2C(=O)c3ccccc3S(=O)c3ccc(C(=O)N4CCC(C)CC4)cc32)c1 (stereo unspecified)	none
O=C(O)c1cc2cn(C3CC3)cc2s1	none
CCC(=O)N1CCC(c2noc(CO)n2)C1 (stereo unspecified)	none
O=C(CC1CCN(C(=O)Nc2cccc(F)c2)C1)NC1CC1 (stereo unspecified)	none
CCOc1ccc(NC(=O)c2c(NCc3ccc(C)o3)sc3c2CCCCC3)cc1	Pf Dd2 growth 11µM
Cc1ncccc1C(=O)N1C[C@@H](Oc2cccnc2)C[C@H]1C(=O)N1CCOCC1	none
CN1CCCCCC(O)c2cc(C(=O)NCCc3c[nH]c4ccccc34)ccc21 (stereo unspecified)	Pf Dd2 growth 13µM
N#Cc1nc(-c2ccc(COc3ccccc3)o2)oc1N1CCN(c2ccccc2)CC1	none
COCCCNc1nc(NCc2cccc(Cl)c2)c2cnn(C)c2n1	none
COCCCNC(=O)N1CCCN(S(=O)(=O)c2ccccc2)CCC(=O)NCC1	none
Cc1cccc(OC2(C(=O)O)CCN(c3cncc(C(N)=O)n3)CC2)c1	none
Cc1cnc(CCNC(=O)NCc2ccccc2)n1C1CCC1	none
Cc1ccccc1Nc1ncnc2c1c(-c1ccccc1)cn2-c1ccc(F)cc1	none
CCCCCn1c(-c2cccc(C)c2)nc2ccccc21	none
COc1ccc(S(=O)(=O)N2C[C@@H]3C[C@H](C2)c2c(NS(=O)(=O)c4ccccc4)ccc(=O)n2C3)cc1	none
